{"source": "paper PMC12820563", "about": "“FoxP3 forms a head-to-head dimer in vivo and stabilizes its multimerization on adjacent microsatellites”", "note": "Over roughly 16,000 sequences, “rpm ratio (pull-down/input)” has its median near 0.94; the highest 2% begin near 1.7. The list comes from a sample in which the highest values are over-represented; it also holds similar and randomly drawn sequences."}
{"target": "T1, MBP-FoxP1dN (Mus musculus, UniProt P58462 326-579)", "T1 sequence": "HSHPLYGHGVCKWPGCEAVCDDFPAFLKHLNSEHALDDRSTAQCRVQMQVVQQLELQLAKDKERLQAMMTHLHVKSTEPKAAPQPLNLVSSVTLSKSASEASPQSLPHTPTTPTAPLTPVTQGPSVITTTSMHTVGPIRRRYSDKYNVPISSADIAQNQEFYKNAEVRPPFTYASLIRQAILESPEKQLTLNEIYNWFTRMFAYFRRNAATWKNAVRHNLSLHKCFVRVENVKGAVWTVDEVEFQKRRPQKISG", "assay": "PD-seq (MBP pull-down with sequencing); 20 mM Tris-HCl pH 7.5, 100 mM NaCl, 1.5 mM MgCl2, 0.4 uM protein, 0.1 uM dsDNA library, 30 min, room temperature, amylose pull-down; high values mean tight binding", "conditions": "protein: recombinant; tags: His6-MBP; chain copies: 2; dsDNA, one strand shown", "how_it_was_run": "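Amylose resin was used to capture complexes formed during 30 min at room temperature in Tris pH 7.5 buffer with NaCl and MgCl2 between 0.4 µM His6-MBP-tagged mouse FoxP3 or FoxP1 fragment lacking the N-terminus, expressed in E. coli, and 0.1 µM Klenow-filled double-stranded degenerate DNA library. After three washes, the DNA was released with proteinase K, barcoded by PCR and sequenced on Illumina. Binding is pooled-replicate reads-per-million enrichment, pull-down over input.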"}
{"sequence": "GATGATTGTTCTCCCAGCTGATGAATTATCTACATCGAGTAAACAAATTTTCCTAATCTTTCTGTTCAAGCGCCATCTAC", "binding signal": "1.12 RPM ratio (pull-down/input)"}
{"sequence": "GATGATTGTTCTCCCAGCTGATGAATTTTTAATCTCGAGTAAACAAATTTTCCTAATCTTTCTGTTCAAGCGCCATCTAC", "binding signal": "0.864 RPM ratio (pull-down/input)"}
{"sequence": "GATGATTGTTCTCCCAGCTGATGAATTAATATTTTCGAGTAAACAAATTTTCCTAATCTTTCTGTTCAAGCGCCATCTAC", "binding signal": "1.78 RPM ratio (pull-down/input)"}
{"sequence": "GATGATTGTTCTCCCAGCTGATGAATTTACGTCGTCGAGTAAACAAATTTTCCTAATCTTTCTGTTCAAGCGCCATCTAC", "binding signal": "1.25 RPM ratio (pull-down/input)"}
{"sequence": "GATGATTGTTCTCCCAGCTGATGAATTCTTTTGATCGAGTAAACAAATTTTCCTAATCTTTCTGTTCAAGCGCCATCTAC", "binding signal": "0.969 RPM ratio (pull-down/input)"}
{"sequence": "GATGATTGTTCTCCCAGCTGATGAATTCTTTGATTCGAGTAAACAAATTTTCCTAATCTTTCTGTTCAAGCGCCATCTAC", "binding signal": "0.885 RPM ratio (pull-down/input)"}
{"sequence": "GATGATTGTTCTCCCAGCTGATGAATTGTTGTAATCGAGTAAACAAATTTTCCTAATCTTTCTGTTCAAGCGCCATCTAC", "binding signal": "1.96 RPM ratio (pull-down/input)"}
{"sequence": "GATGATTGTTCTCCCAGCTGATGAATTTTTTACCTCGAGTAAACAAATTTTCCTAATCTTTCTGTTCAAGCGCCATCTAC", "binding signal": "0.943 RPM ratio (pull-down/input)"}
{"sequence": "GATGATTGTTCTCCCAGCTGATGAATTACGTAAATCGAGTAAACAAATTTTCCTAATCTTTCTGTTCAAGCGCCATCTAC", "binding signal": "1.34 RPM ratio (pull-down/input)"}
{"sequence": "GATGATTGTTCTCCCAGCTGATGAATTACAAAATTCGAGTAAACAAATTTTCCTAATCTTTCTGTTCAAGCGCCATCTAC", "binding signal": "1.37 RPM ratio (pull-down/input)"}
{"sequence": "GATGATTGTTCTCCCAGCTGATGAATTGTCAATATCGAGTAAACAAATTTTCCTAATCTTTCTGTTCAAGCGCCATCTAC", "binding signal": "2.23 RPM ratio (pull-down/input)"}
{"sequence": "GATGATTGTTCTCCCAGCTGATGAATTTTGCTCCTCGAGTAAACAAATTTTCCTAATCTTTCTGTTCAAGCGCCATCTAC", "binding signal": "0.907 RPM ratio (pull-down/input)"}
{"sequence": "GATGATTGTTCTCCCAGCTGATGAATTTATTATATCGAGTAAACAAATTTTCCTAATCTTTCTGTTCAAGCGCCATCTAC", "binding signal": "1.22 RPM ratio (pull-down/input)"}
{"sequence": "GATGATTGTTCTCCCAGCTGATGAATTGCAGCTATCGAGTAAACAAATTTTCCTAATCTTTCTGTTCAAGCGCCATCTAC", "binding signal": "1.15 RPM ratio (pull-down/input)"}
{"sequence": "GATGATTGTTCTCCCAGCTGATGAATTGCGAATATCGAGTAAACAAATTTTCCTAATCTTTCTGTTCAAGCGCCATCTAC", "binding signal": "1.17 RPM ratio (pull-down/input)"}
{"sequence": "GATGATTGTTCTCCCAGCTGATGAATTACTATCATCGAGTAAACAAATTTTCCTAATCTTTCTGTTCAAGCGCCATCTAC", "binding signal": "1.28 RPM ratio (pull-down/input)"}
{"sequence": "GATGATTGTTCTCCCAGCTGATGAATTATATTAATCGAGTAAACAAATTTTCCTAATCTTTCTGTTCAAGCGCCATCTAC", "binding signal": "1.1 RPM ratio (pull-down/input)"}
{"sequence": "GATGATTGTTCTCCCAGCTGATGAATTGTTGTGATCGAGTAAACAAATTTTCCTAATCTTTCTGTTCAAGCGCCATCTAC", "binding signal": "2.32 RPM ratio (pull-down/input)"}
{"sequence": "GATGATTGTTCTCCCAGCTGATGAATTTATCTCCTCGAGTAAACAAATTTTCCTAATCTTTCTGTTCAAGCGCCATCTAC", "binding signal": "1.08 RPM ratio (pull-down/input)"}
{"sequence": "GATGATTGTTCTCCCAGCTGATGAATTATATCTATCGAGTAAACAAATTTTCCTAATCTTTCTGTTCAAGCGCCATCTAC", "binding signal": "0.985 RPM ratio (pull-down/input)"}
{"sequence": "GATGATTGTTCTCCCAGCTGATGAATTCCGACACTCGAGTAAACAAATTTTCCTAATCTTTCTGTTCAAGCGCCATCTAC", "binding signal": "0.88 RPM ratio (pull-down/input)"}
{"sequence": "GATGATTGTTCTCCCAGCTGATGAATTTCCCCATTCGAGTAAACAAATTTTCCTAATCTTTCTGTTCAAGCGCCATCTAC", "binding signal": "0.898 RPM ratio (pull-down/input)"}
{"sequence": "GATGATTGTTCTCCCAGCTGATGAATTCCTAAAATCGAGTAAACAAATTTTCCTAATCTTTCTGTTCAAGCGCCATCTAC", "binding signal": "0.966 RPM ratio (pull-down/input)"}
{"sequence": "GATGATTGTTCTCCCAGCTGATGAATTCTTGGTTTCGAGTAAACAAATTTTCCTAATCTTTCTGTTCAAGCGCCATCTAC", "binding signal": "0.962 RPM ratio (pull-down/input)"}
{"sequence": "GATGATTGTTCTCCCAGCTGATGAATTACCAATTTCGAGTAAACAAATTTTCCTAATCTTTCTGTTCAAGCGCCATCTAC", "binding signal": "1.13 RPM ratio (pull-down/input)"}
{"sequence": "GATGATTGTTCTCCCAGCTGATGAATTAGTATTATCGAGTAAACAAATTTTCCTAATCTTTCTGTTCAAGCGCCATCTAC", "binding signal": "1.75 RPM ratio (pull-down/input)"}
{"sequence": "GATGATTGTTCTCCCAGCTGATGAATTCAATGCGTCGAGTAAACAAATTTTCCTAATCTTTCTGTTCAAGCGCCATCTAC", "binding signal": "1.05 RPM ratio (pull-down/input)"}
{"sequence": "GATGATTGTTCTCCCAGCTGATGAATTCTTAATATCGAGTAAACAAATTTTCCTAATCTTTCTGTTCAAGCGCCATCTAC", "binding signal": "1.08 RPM ratio (pull-down/input)"}
{"sequence": "GATGATTGTTCTCCCAGCTGATGAATTTTATTGATCGAGTAAACAAATTTTCCTAATCTTTCTGTTCAAGCGCCATCTAC", "binding signal": "2.45 RPM ratio (pull-down/input)"}
{"sequence": "GATGATTGTTCTCCCAGCTGATGAATTTGCGATATCGAGTAAACAAATTTTCCTAATCTTTCTGTTCAAGCGCCATCTAC", "binding signal": "1.19 RPM ratio (pull-down/input)"}
{"sequence": "GATGATTGTTCTCCCAGCTGATGAATTTGCATTTTCGAGTAAACAAATTTTCCTAATCTTTCTGTTCAAGCGCCATCTAC", "binding signal": "1.61 RPM ratio (pull-down/input)"}
{"sequence": "GATGATTGTTCTCCCAGCTGATGAATTTATATTGTCGAGTAAACAAATTTTCCTAATCTTTCTGTTCAAGCGCCATCTAC", "binding signal": "2.36 RPM ratio (pull-down/input)"}
{"sequence": "GATGATTGTTCTCCCAGCTGATGAATTTCGCATCTCGAGTAAACAAATTTTCCTAATCTTTCTGTTCAAGCGCCATCTAC", "binding signal": "1.21 RPM ratio (pull-down/input)"}
{"sequence": "GATGATTGTTCTCCCAGCTGATGAATTAATGCGCTCGAGTAAACAAATTTTCCTAATCTTTCTGTTCAAGCGCCATCTAC", "binding signal": "1.26 RPM ratio (pull-down/input)"}
{"sequence": "GATGATTGTTCTCCCAGCTGATGAATTTCTTTTATCGAGTAAACAAATTTTCCTAATCTTTCTGTTCAAGCGCCATCTAC", "binding signal": "1.03 RPM ratio (pull-down/input)"}
{"sequence": "GATGATTGTTCTCCCAGCTGATGAATTGAGGTAGTCGAGTAAACAAATTTTCCTAATCTTTCTGTTCAAGCGCCATCTAC", "binding signal": "0.86 RPM ratio (pull-down/input)"}
{"sequence": "GATGATTGTTCTCCCAGCTGATGAATTTTCCACTTCGAGTAAACAAATTTTCCTAATCTTTCTGTTCAAGCGCCATCTAC", "binding signal": "0.903 RPM ratio (pull-down/input)"}
{"sequence": "GATGATTGTTCTCCCAGCTGATGAATTCTGTTATTCGAGTAAACAAATTTTCCTAATCTTTCTGTTCAAGCGCCATCTAC", "binding signal": "1.78 RPM ratio (pull-down/input)"}
{"sequence": "GATGATTGTTCTCCCAGCTGATGAATTAGCAGTCTCGAGTAAACAAATTTTCCTAATCTTTCTGTTCAAGCGCCATCTAC", "binding signal": "0.877 RPM ratio (pull-down/input)"}
{"sequence": "GATGATTGTTCTCCCAGCTGATGAATTCCAACTTTCGAGTAAACAAATTTTCCTAATCTTTCTGTTCAAGCGCCATCTAC", "binding signal": "0.884 RPM ratio (pull-down/input)"}
{"sequence": "GATGATTGTTCTCCCAGCTGATGAATTTGACACATCGAGTAAACAAATTTTCCTAATCTTTCTGTTCAAGCGCCATCTAC", "binding signal": "0.966 RPM ratio (pull-down/input)"}
